The text below walks through data of publication PMC7862700, “An all-to-all approach to the identification of sequence-specific readers for epigenetic DNA modifications on cytosine”.

Assay in all cases: DAPPL (digital affinity profiling via proximity ligation, sequencing); 10 mM Tris-HCl pH 7.5, 50 mM NaCl, 1 mM DTT, 4% glycerol, room temperature, 30 min; GST-TFs on glutathione beads, 16-mer random dsDNA library, 0.1% formaldehyde crosslink after washing; high values mean tight binding
In assay [1] the target is T1, FEV (Homo sapiens, UniProt Q99581 1-238).
T1 sequence: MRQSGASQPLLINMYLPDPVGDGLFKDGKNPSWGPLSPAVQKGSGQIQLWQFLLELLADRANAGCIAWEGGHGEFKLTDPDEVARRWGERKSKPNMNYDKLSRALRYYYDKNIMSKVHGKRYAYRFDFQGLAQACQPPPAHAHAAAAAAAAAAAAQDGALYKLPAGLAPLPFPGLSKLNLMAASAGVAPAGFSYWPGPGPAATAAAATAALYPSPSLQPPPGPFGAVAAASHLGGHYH
The conditions noted are these: protein: recombinant; tags: N-terminal GST; dsDNA, one strand shown. The essentials:
(§1)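 Human transcription factors fused to GST were expressed in yeast, captured on glutathione beads, given DNA barcodes and pooled with a GST-only negative control. Pools were incubated with 200 nmole of a 16-mer random double-stranded DNA library in Tris/NaCl/DTT/glycerol buffer at room temperature for 30 min. They were then washed, crosslinked with 0.1% formaldehyde, proximity-ligated (BsaI/T4 ligase, 1 h, 37 °C), PCR-amplified and sequenced on an Illumina NextSeq500. Binding signal is each 6-mer's read frequency for a factor divided by its frequency for the GST control.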

The target of assay [2] is ETV5 (Homo sapiens, UniProt P41161 1-510). The settings on record: protein: recombinant; tags: N-terminal GST; dsDNA, one strand shown. The essentials:
as §1

Assay [3] addresses HSF1 (Homo sapiens, UniProt Q00613 1-529). The settings on record: protein: recombinant; tags: N-terminal GST; chain copies: 3; dsDNA, one strand shown. An outline of the steps: as §1
The target of assay [4] is T2, SPIC (Homo sapiens, UniProt Q8N5J4 1-248).
T2 sequence: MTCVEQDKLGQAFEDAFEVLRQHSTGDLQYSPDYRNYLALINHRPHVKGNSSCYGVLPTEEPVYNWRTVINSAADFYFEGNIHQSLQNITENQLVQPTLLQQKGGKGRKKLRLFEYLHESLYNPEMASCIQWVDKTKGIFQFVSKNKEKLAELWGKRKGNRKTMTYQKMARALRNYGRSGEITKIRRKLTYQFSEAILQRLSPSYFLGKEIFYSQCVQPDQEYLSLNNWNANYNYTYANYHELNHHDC
The conditions noted are these: protein: recombinant; tags: N-terminal GST; dsDNA, one strand shown. The essentials: as §1

For assay [5], the target named is ELF4 (Homo sapiens, UniProt Q99607 1-663). The conditions noted are these: protein: recombinant; tags: N-terminal GST; dsDNA, one strand shown. The essentials: as §1
In assay [6] the target is T3, ELK4 (Homo sapiens, UniProt P28324-2 1-405).
T3 sequence: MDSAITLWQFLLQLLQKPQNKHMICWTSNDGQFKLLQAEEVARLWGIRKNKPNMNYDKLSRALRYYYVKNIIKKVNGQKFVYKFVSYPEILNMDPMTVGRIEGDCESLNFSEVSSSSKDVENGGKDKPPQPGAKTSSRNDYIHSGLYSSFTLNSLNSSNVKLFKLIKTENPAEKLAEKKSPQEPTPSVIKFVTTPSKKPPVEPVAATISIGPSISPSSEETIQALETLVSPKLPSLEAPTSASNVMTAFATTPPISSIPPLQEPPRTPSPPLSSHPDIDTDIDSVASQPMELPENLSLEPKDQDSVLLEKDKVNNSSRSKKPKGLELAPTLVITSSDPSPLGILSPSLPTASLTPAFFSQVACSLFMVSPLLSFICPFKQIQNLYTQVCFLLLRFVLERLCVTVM
The settings on record: protein: recombinant; tags: N-terminal GST; dsDNA, one strand shown. An outline of the steps: as §1

Assay [7] deals with T4, ETV2 (Homo sapiens, UniProt O00321 1-342).
T4 sequence: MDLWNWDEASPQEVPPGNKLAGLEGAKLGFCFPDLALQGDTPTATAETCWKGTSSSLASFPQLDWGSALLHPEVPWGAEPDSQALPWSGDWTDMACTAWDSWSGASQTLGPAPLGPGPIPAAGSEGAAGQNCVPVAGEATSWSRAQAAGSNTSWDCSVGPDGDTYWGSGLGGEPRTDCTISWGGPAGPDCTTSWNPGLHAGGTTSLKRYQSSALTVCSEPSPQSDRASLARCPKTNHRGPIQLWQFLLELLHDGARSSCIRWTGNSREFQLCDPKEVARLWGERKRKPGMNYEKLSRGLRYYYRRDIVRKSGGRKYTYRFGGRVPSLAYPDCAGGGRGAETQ
The conditions noted are these: protein: recombinant; tags: N-terminal GST; dsDNA, one strand shown. The essentials:
as §1

For assay [8], the target named is T5, ELF3 (Homo sapiens, UniProt P78545 1-371).
T5 sequence: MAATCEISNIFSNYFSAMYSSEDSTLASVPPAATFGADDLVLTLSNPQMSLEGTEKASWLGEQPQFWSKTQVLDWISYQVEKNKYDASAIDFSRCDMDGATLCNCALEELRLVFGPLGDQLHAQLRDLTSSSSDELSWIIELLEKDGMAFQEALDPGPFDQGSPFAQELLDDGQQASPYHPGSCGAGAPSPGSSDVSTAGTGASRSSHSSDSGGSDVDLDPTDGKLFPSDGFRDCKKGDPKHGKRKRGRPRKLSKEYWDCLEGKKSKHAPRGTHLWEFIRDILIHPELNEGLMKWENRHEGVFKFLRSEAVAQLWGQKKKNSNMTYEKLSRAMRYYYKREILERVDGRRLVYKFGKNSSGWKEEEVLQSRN
The settings on record: protein: recombinant; tags: N-terminal GST; dsDNA, one strand shown. An outline of the steps: as §1

Assay [9] concerns the target ETV1 (Homo sapiens, UniProt P50549 1-477). The conditions noted are these: protein: recombinant; tags: N-terminal GST; dsDNA, one strand shown. The essentials:
as §1

ETV1, sequence (P50549 whole entry): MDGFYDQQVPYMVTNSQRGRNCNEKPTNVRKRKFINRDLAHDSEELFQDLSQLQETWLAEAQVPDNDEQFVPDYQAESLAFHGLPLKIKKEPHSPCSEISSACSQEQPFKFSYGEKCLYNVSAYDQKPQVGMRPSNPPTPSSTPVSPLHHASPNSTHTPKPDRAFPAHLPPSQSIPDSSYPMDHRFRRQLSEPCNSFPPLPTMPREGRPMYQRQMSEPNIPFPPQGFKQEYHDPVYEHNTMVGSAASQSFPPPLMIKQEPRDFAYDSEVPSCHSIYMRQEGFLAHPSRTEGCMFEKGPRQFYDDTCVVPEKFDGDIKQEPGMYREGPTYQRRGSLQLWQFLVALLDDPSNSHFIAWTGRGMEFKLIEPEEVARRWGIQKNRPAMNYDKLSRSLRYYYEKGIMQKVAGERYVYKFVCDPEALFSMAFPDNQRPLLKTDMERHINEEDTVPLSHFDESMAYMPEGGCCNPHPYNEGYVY
HSF1, sequence (Q00613 whole entry): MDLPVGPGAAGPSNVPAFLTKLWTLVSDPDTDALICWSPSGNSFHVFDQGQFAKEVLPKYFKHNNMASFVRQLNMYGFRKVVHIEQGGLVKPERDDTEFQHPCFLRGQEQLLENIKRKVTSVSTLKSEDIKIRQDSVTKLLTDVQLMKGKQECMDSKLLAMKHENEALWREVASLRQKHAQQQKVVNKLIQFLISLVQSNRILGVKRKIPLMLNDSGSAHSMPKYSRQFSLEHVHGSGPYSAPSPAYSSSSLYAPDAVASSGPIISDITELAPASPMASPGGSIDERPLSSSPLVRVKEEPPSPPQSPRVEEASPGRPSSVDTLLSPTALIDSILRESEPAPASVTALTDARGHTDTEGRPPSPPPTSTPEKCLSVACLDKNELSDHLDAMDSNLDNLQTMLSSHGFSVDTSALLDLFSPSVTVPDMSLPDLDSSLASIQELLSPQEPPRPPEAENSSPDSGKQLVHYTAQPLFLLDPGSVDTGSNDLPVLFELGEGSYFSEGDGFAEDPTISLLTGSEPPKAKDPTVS
ETV5, sequence (P41161 whole entry): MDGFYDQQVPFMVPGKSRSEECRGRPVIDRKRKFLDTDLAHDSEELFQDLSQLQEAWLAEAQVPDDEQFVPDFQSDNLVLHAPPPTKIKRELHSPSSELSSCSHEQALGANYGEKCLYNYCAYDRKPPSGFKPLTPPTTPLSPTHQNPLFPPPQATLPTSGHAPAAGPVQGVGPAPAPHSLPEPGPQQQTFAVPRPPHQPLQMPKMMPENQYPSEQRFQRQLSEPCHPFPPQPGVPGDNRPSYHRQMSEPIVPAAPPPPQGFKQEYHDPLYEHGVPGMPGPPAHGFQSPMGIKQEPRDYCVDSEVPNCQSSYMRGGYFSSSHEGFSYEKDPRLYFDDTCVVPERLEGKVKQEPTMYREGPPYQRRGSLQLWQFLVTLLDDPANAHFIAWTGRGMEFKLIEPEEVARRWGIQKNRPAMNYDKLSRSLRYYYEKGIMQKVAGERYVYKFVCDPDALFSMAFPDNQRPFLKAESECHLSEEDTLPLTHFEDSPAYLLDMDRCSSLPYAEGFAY
ELF4, sequence (Q99607 whole entry): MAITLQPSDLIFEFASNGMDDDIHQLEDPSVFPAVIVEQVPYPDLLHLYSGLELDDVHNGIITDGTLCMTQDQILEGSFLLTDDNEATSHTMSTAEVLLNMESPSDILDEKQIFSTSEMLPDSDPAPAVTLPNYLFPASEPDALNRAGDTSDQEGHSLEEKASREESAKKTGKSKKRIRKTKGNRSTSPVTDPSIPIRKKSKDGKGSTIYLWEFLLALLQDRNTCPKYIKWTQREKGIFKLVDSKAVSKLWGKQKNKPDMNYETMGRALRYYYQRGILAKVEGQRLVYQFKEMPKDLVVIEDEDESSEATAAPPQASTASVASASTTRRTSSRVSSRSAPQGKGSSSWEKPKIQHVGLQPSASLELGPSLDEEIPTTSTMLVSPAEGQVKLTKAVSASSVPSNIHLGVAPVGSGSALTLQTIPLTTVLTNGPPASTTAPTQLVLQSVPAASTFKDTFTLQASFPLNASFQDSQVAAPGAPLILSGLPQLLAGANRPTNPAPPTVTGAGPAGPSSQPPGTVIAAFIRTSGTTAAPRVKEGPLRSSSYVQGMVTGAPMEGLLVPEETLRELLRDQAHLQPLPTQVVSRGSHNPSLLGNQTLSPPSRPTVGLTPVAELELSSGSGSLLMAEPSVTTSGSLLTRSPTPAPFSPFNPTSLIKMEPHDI

For the sequence CACGAA, the binding signal is 1.09 fold enrichment (6-mer frequency, TF over GST control) in assay [1]; 1.1 fold enrichment (6-mer frequency, TF over GST control) in assay [2]; 1.39 fold enrichment (6-mer frequency, TF over GST control) in assay [3]; 1.12 fold enrichment (6-mer frequency, TF over GST control) in assay [4]; 1.2 fold enrichment (6-mer frequency, TF over GST control) in [5]; 1.3 fold enrichment (6-mer frequency, TF over GST control) in [6]. Besides, the binding signal in [7] was 1.18 fold enrichment (6-mer frequency, TF over GST control); in [8], 1.07 fold enrichment (6-mer frequency, TF over GST control); in assay [9] it was 1.14 fold enrichment (6-mer frequency, TF over GST control).

Turning to GAAGAA, the binding signal in [1] is 1.08 fold enrichment (6-mer frequency, TF over GST control); in [2], 1.16 fold enrichment (6-mer frequency, TF over GST control); in assay [3], 1.46 fold enrichment (6-mer frequency, TF over GST control); in assay [4] it was 1.18 fold enrichment (6-mer frequency, TF over GST control); in assay [5], 1.15 fold enrichment (6-mer frequency, TF over GST control); in [6], 1.17 fold enrichment (6-mer frequency, TF over GST control). Moreover, the binding signal in assay [7] is 1.2 fold enrichment (6-mer frequency, TF over GST control); in [8], 1.26 fold enrichment (6-mer frequency, TF over GST control); in [9], 1.2 fold enrichment (6-mer frequency, TF over GST control).

Turning to ACTCAC, the binding signal was 1.24 fold enrichment (6-mer frequency, TF over GST control) in [1]; 1.18 fold enrichment (6-mer frequency, TF over GST control) in assay [2]; 1.07 fold enrichment (6-mer frequency, TF over GST control) in [3]; 1.25 fold enrichment (6-mer frequency, TF over GST control) in assay [4]; 1.24 fold enrichment (6-mer frequency, TF over GST control) in assay [5]; 1.18 fold enrichment (6-mer frequency, TF over GST control) in assay [6]. The binding signal in assay [7] is 1.24 fold enrichment (6-mer frequency, TF over GST control); in assay [8], 1.31 fold enrichment (6-mer frequency, TF over GST control); in assay [9], 1.15 fold enrichment (6-mer frequency, TF over GST control).

In the case of CGTCCC, the binding signal in assay [1] was 1.34 fold enrichment (6-mer frequency, TF over GST control); in assay [2] it was 1.3 fold enrichment (6-mer frequency, TF over GST control); in assay [3], 1.08 fold enrichment (6-mer frequency, TF over GST control); in assay [4], 1.38 fold enrichment (6-mer frequency, TF over GST control); in assay [5], 1.27 fold enrichment (6-mer frequency, TF over GST control); in [6], 1.39 fold enrichment (6-mer frequency, TF over GST control). In addition, the binding signal is 1.12 fold enrichment (6-mer frequency, TF over GST control) in assay [7]; 1.45 fold enrichment (6-mer frequency, TF over GST control) in [8]; 1.34 fold enrichment (6-mer frequency, TF over GST control) in assay [9].

CTCGCC: the binding signal was 1.21 fold enrichment (6-mer frequency, TF over GST control) in assay [1]; 1.23 fold enrichment (6-mer frequency, TF over GST control) in [2]; 1.06 fold enrichment (6-mer frequency, TF over GST control) in assay [3]; 1.2 fold enrichment (6-mer frequency, TF over GST control) in assay [4]; 1.29 fold enrichment (6-mer frequency, TF over GST control) in [5]; 1.31 fold enrichment (6-mer frequency, TF over GST control) in [6]. Moreover, the binding signal in assay [7] is 1.32 fold enrichment (6-mer frequency, TF over GST control); in [8] it was 1.43 fold enrichment (6-mer frequency, TF over GST control); in assay [9] it was 1.26 fold enrichment (6-mer frequency, TF over GST control).

Turning to TGACAT, the binding signal in assay [1] is 1.23 fold enrichment (6-mer frequency, TF over GST control); in [2], 1.26 fold enrichment (6-mer frequency, TF over GST control); in [3], 1.01 fold enrichment (6-mer frequency, TF over GST control); in [4], 1.07 fold enrichment (6-mer frequency, TF over GST control); in assay [5], 1.24 fold enrichment (6-mer frequency, TF over GST control); in assay [6], 1.3 fold enrichment (6-mer frequency, TF over GST control). The binding signal in assay [7] was 1.18 fold enrichment (6-mer frequency, TF over GST control); in assay [8] it was 1.25 fold enrichment (6-mer frequency, TF over GST control); in assay [9], 1.23 fold enrichment (6-mer frequency, TF over GST control).

For the sequence AAGGAA, the binding signal was 1.19 fold enrichment (6-mer frequency, TF over GST control) in [1]; 1.35 fold enrichment (6-mer frequency, TF over GST control) in assay [2]; 1.17 fold enrichment (6-mer frequency, TF over GST control) in assay [3]; 1.36 fold enrichment (6-mer frequency, TF over GST control) in assay [4]; 1.25 fold enrichment (6-mer frequency, TF over GST control) in assay [5]; 1.12 fold enrichment (6-mer frequency, TF over GST control) in assay [6]. Also, the binding signal in [7] was 1.31 fold enrichment (6-mer frequency, TF over GST control); in assay [8], 1.66 fold enrichment (6-mer frequency, TF over GST control); in assay [9], 1.24 fold enrichment (6-mer frequency, TF over GST control).

As to GGATCC, the binding signal is 1.16 fold enrichment (6-mer frequency, TF over GST control) in [1]; 1.17 fold enrichment (6-mer frequency, TF over GST control) in [2]; 1.04 fold enrichment (6-mer frequency, TF over GST control) in [3]; 1.13 fold enrichment (6-mer frequency, TF over GST control) in [4]; 1.13 fold enrichment (6-mer frequency, TF over GST control) in assay [5]; 1.05 fold enrichment (6-mer frequency, TF over GST control) in assay [6]. In addition, the binding signal was 1.29 fold enrichment (6-mer frequency, TF over GST control) in assay [7]; 1.29 fold enrichment (6-mer frequency, TF over GST control) in assay [8]; 1.14 fold enrichment (6-mer frequency, TF over GST control) in [9].
